Gli-Sufu block – Gli-Sufu pathway antagonists, primary screen, luciferase luminescence, Sufu-KO-LIGHT cells, uHTS | inhibition, % at 5 µM | actives 0.74% (n = 340,000) | AID 588413, 2011 | Sufu-KO-LIGHT fibroblasts, Gli luciferase reporter luminescence;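 active = inhibition above about 55%, limit read from the data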
Jurkat NFkB inh – inhibitors of induced NF-kB luciferase reporter, primary screen, TCR NF-kB activation inhibitor project, cell-based, luminescence, uHTS. Jurkat, PMA/ionomycin-induced NF-kB luciferase reporter. inhibition, % at 4 µM. actives 0.53% (n = 330,000); in the data active = inhibition above about 50%
697 NFkB inh – inhibitors of PMA/ionomycin-induced NF-kB reporter, 697 cells, primary screen, B-cell NF-kB inhibitor project, cell-based, luminescence, uHTS; 697 B-cell NF-kB luciferase reporter, 16 h; inhibition, % at 4 µM; actives 0.33% (n = 330,000); AID 435022, 2010; in the data active = inhibition above about 35%
Mdm2-MdmX inh – inhibitors of human Mdm2-MdmX association, primary screen, cell-based, luminescence, split luciferase, SaOS-2, uHTS; actives 3% (n = 330,000); AID 485346, 2010; inhibition, % at 8 µM; SaOS-2 split-luciferase Mdm2/MdmX complementation;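 active = inhibition of at least 50% at 8 µM in the primary screen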
Target sequence (O15151 whole entry, looked up): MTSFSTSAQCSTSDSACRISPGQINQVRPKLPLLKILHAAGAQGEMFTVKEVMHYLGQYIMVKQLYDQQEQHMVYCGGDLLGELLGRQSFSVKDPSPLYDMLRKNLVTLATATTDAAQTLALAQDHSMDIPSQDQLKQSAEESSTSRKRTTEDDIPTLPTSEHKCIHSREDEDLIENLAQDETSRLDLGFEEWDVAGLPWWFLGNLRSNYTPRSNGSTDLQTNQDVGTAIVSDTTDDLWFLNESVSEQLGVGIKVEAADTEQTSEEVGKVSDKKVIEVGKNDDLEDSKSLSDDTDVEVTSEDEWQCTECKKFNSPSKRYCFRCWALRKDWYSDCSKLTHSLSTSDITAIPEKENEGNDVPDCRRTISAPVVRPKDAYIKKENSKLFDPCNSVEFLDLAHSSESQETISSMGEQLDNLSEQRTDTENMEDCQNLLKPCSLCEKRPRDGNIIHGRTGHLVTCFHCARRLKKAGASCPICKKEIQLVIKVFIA
Target sequence (Q00987 whole entry, looked up): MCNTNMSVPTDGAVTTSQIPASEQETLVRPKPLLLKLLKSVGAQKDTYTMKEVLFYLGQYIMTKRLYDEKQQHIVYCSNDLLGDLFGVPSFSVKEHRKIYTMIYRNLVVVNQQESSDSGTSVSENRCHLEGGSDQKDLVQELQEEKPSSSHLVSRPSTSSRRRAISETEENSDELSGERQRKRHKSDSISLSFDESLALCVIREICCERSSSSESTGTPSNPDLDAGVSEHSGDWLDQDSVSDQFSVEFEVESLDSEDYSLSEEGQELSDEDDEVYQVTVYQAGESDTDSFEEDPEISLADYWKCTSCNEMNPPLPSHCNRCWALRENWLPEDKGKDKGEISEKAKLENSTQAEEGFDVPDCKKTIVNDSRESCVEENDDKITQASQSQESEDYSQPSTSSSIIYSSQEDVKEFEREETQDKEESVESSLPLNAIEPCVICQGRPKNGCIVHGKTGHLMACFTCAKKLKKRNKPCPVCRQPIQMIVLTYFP
Shn3 inh set2 – reduction of Shn3 3'UTR firefly luciferase signal, primary screen, Schnurri-3 inhibitor project, cell-based, Clone20 osteoblasts, set 2. inhibition, % at 12.5 µM. actives 0.52% (n = 360,000). Clone20 osteoblast Shn3 3'UTR firefly luciferase, 24 h;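 active = mean inhibition of at least 75% with every replicate also reaching 75%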
Jurkat NFkB conf – PMA/ionomycin-induced NF-kB reporter inhibitors, Jurkat retest, confirmation, T-cell NF-kB inhibitor project, cell-based, luminescence, single concentration; shares compounds with Jurkat NFkB inh; Jurkat NF-kB luciferase, 16 h; inhibition, % at 4 µM; actives 27% (n = 2,700); AID 435020, 2010;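 active = inhibition reaching about 45% at 4 µM in either replicate, limit read from the data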
697 NFkB conf – PMA/ionomycin-induced NF-kB reporter inhibitors, 697 retest, confirmation, B-cell NF-kB inhibitor project, cell-based, luminescence, single concentration; shares compounds with 697 NFkB inh; 697 B-cell NF-kB luciferase, 16 h; inhibition, % at 4 µM; actives 35% (n = 2,000); AID 449746, 2010; in the data active = inhibition mostly above about 28%, no sharp cut-off; inactive = mostly below about 22%
Mdm2 MdmX conf – Mdm2-MdmX complex disruptors, retested hits, confirmation, luminescence, single concentration | shares compounds with Mdm2-MdmX inh | Mdm2-MdmX binding, luminescent assay | inhibition, % at 8 µM | actives 55% (n = 10,000); in the data active = inhibition above about 40%
FLuc counter – full-length luciferase signal inhibition, confirmation, counter-screen for Mdm2/MdmX interaction inhibitor project, cell-based, single concentration, SaOS-2 | shares compounds with Mdm2-MdmX inh | SaOS-2 full-length luciferase counterscreen, luminescence | inhibition, % at 8 µM | actives 77% (n = 6,200) | AID 504607, 2011;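 active = mean inhibition at 8 µM reaching about 37%, which flags the compound as non-specific, limit read from the data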;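 also: p53-null SaOS-2 cells with luciferase driven by a doxycycline-inducible promoter; compound on cells about two nights before reading with doxycycline added after day one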
A number is an active result. Most compounds without a hit are left out; they make up all but 3.8% or so of the library.

How did O=C(/C=C/Nc1ccccc1)c1ccc(Cl)cc1Cl do in these assays?
Gli-Sufu block: inactive; Jurkat NFkB inh: inactive; 697 NFkB inh: inactive; Mdm2-MdmX inh: inactive; Shn3 inh set2: inactive; Jurkat NFkB conf: inactive; 697 NFkB conf: inactive

What do the screens show for `CCc1ccc(N(CC(=O)NCc2ccco2)C(=O)CCC(=O)Nc2ccccn2)cc1`?
Gli-Sufu block: inactive; Jurkat NFkB inh: inactive; 697 NFkB inh: inactive; Mdm2-MdmX inh: inactive; Shn3 inh set2: inactive

How did Cc1ccc(CNC(=O)CNS(=O)(=O)c2ccc3c(c2)C(C)(C)C(=O)N3C)cc1 do in these assays?
Gli-Sufu block: inactive; Jurkat NFkB inh: inactive; 697 NFkB inh: inactive; Mdm2-MdmX inh: inactive; Shn3 inh set2: inactive

Results for O=c1cc(N2CCCCC2)c(-c2ccccc2)nn1Cc1ccc(Cl)cc1 ?
Gli-Sufu block: inactive; Jurkat NFkB inh: inactive; 697 NFkB inh: inactive; Mdm2-MdmX inh: inactive; Shn3 inh set2: inactive

How did CC(C)C[C@H](N)c1nnc(SCC(=O)Nc2ccc(Br)cc2)o1 do in these assays?
Gli-Sufu block: inactive; Jurkat NFkB inh: inactive; 697 NFkB inh: inactive; Mdm2-MdmX inh: inactive; Shn3 inh set2: inactive

How did COc1ccc(NC(=O)c2nc(S(=O)(=O)Cc3cccc(C)c3)ncc2Cl)c(OC)c1 do in these assays?
Gli-Sufu block: inactive; Jurkat NFkB inh: 54; 697 NFkB inh: inactive; Mdm2-MdmX inh: 85; Shn3 inh set2: 97; Jurkat NFkB conf: inactive; Mdm2 MdmX conf: 70; FLuc counter: inactive

What do the screens show for `O=[N+]([O-])c1ccc(N=Nc2ncc[nH]2)cc1`?
Gli-Sufu block: inactive; Jurkat NFkB inh: 82; 697 NFkB inh: inactive; Mdm2-MdmX inh: 100; Shn3 inh set2: inactive; Jurkat NFkB conf: inactive; Mdm2 MdmX conf: 59; FLuc counter: 53

How did CC(C)OP(=O)(Nc1cccc2ccccc12)OC(C)C do in these assays?
Gli-Sufu block: inactive; Jurkat NFkB inh: inactive; 697 NFkB inh: inactive; Mdm2-MdmX inh: inactive; Shn3 inh set2: inactive

Results for COCCNc1nc(-c2cc(F)ccc2C)c2sc(-c3ccccc3)cc2n1 ?
Shn3 inh set2: inactive

Results for COc1ccc(CCN2CC(C(=O)NCc3cccc4[nH]ccc34)CCC2=O)cc1 (centres undefined) ?
Gli-Sufu block: inactive; Jurkat NFkB inh: inactive; 697 NFkB inh: inactive; Mdm2-MdmX inh: inactive; Shn3 inh set2: inactive

Results for Cn1ncc2c(O/N=C(\N)c3ccc(C(C)(C)C)cc3)ncnc21 ?
Gli-Sufu block: inactive; Jurkat NFkB inh: 101; 697 NFkB inh: inactive; Mdm2-MdmX inh: 99; Shn3 inh set2: inactive; Jurkat NFkB conf: inactive; Mdm2 MdmX conf: 100; FLuc counter: 52

What do the screens show for `COc1cc(O)c2c(c1)OC(C)(C)CC2=O`?
Gli-Sufu block: inactive; Jurkat NFkB inh: inactive; 697 NFkB inh: inactive; Mdm2-MdmX inh: inactive; Shn3 inh set2: inactive

How did COc1ccc(/C=N/OCC(=O)N=Nc2c(O)[nH]c3ccc(Br)cc23)cc1OC do in these assays?
Gli-Sufu block: inactive; Jurkat NFkB inh: inactive; 697 NFkB inh: inactive; Mdm2-MdmX inh: inactive; Shn3 inh set2: inactive

Results for CSc1nc(Oc2ccc3ccccc3c2)c2sccc2n1 ?
Gli-Sufu block: inactive; Jurkat NFkB inh: 63.9; 697 NFkB inh: inactive; Mdm2-MdmX inh: 54.6; Shn3 inh set2: inactive; Jurkat NFkB conf: inactive; Mdm2 MdmX conf: 66.5; FLuc counter: 42.6

How did COc1cccc2sc(Nc3nnc(-c4ccccc4Cl)o3)nc12 do in these assays?
Gli-Sufu block: inactive; Jurkat NFkB inh: 57.7; 697 NFkB inh: inactive; Mdm2-MdmX inh: 65.0; Shn3 inh set2: inactive; Jurkat NFkB conf: inactive; Mdm2 MdmX conf: 65.0; FLuc counter: 53.8

Results for COCCNC(=O)C1(C)CCCN(C(=O)c2ccc(C)c(F)c2)C1 (centres undefined) ?
Shn3 inh set2: inactive

What do the screens show for `CC(C)(C)C(=O)Nc1ccc(NC(=O)c2ccco2)nc1`?
Gli-Sufu block: 80; Jurkat NFkB inh: 78; 697 NFkB inh: inactive; Mdm2-MdmX inh: 90; Shn3 inh set2: 90; Jurkat NFkB conf: 88; Mdm2 MdmX conf: 92; FLuc counter: 58

How did CCCC[C@@H]1C[C@H]1[C@@H](NC(=O)c1ccccc1)c1ccccc1C(F)(F)F do in these assays?
Gli-Sufu block: inactive; Jurkat NFkB inh: inactive; 697 NFkB inh: inactive; Mdm2-MdmX inh: inactive; Shn3 inh set2: inactive

Results for CC(C)C(=O)Nc1ccc2nn(-c3ccccc3)nc2c1 ?
Gli-Sufu block: inactive; Jurkat NFkB inh: inactive; 697 NFkB inh: inactive; Mdm2-MdmX inh: inactive; Shn3 inh set2: inactive; Jurkat NFkB conf: inactive; 697 NFkB conf: inactive

How did Cc1cc(NC(=O)CSc2nc3c(sc4ccccc43)c(=O)n2CCCN2CCOCC2)n[nH]1 do in these assays?
Gli-Sufu block: inactive; Jurkat NFkB inh: 59; 697 NFkB inh: 38; Mdm2-MdmX inh: 70; Shn3 inh set2: inactive; Jurkat NFkB conf: 59; 697 NFkB conf: inactive; Mdm2 MdmX conf: 82; FLuc counter: 125

Results for COc1cc(-c2noc(C)c2/C=C/c2ccc(N)cc2)cc(OC)c1OC ?
Gli-Sufu block: inactive; Jurkat NFkB inh: 58; 697 NFkB inh: inactive; Mdm2-MdmX inh: 84; Shn3 inh set2: inactive; Jurkat NFkB conf: inactive; Mdm2 MdmX conf: 86; FLuc counter: 108

Results for COc1ccccc1NC(=O)/C(C#N)=C/C=C/c1ccco1 ?
Gli-Sufu block: inactive; Jurkat NFkB inh: 59; 697 NFkB inh: inactive; Mdm2-MdmX inh: 50; Shn3 inh set2: inactive; Jurkat NFkB conf: inactive; Mdm2 MdmX conf: 54; FLuc counter: 64

What do the screens show for `CC1=Nc2cc(C(=O)NCCCOC(C)C)ccc2Sc2ccc(C)cc21`?
Gli-Sufu block: inactive; Jurkat NFkB inh: 64; 697 NFkB inh: inactive; Mdm2-MdmX inh: 63; Shn3 inh set2: inactive; Jurkat NFkB conf: inactive; Mdm2 MdmX conf: 52; FLuc counter: 81

High-throughput results deposited in PubChem BioAssay by several laboratories.
